An excerpt weighted towards active compounds, which were near 5.3% of everything screened.
PNC assembly inh = inhibitors of perinucleolar compartment assembly | AID 2417 | 140,000 compounds, 3.1% hits | activity change (PNC), negative = inhibition, % at 10 µM | PC3M PTB-GFP, PNC prevalence imaging, 16 h; active compounds read low;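 active means readout at or below -70, meaning at least 70% loss of cells showing the perinucleolar compartment, a nuclear body marking cancer cells; inconclusive means readout between -30 and a set limit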
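PC3M cells stably expressing PTB-GFP, 750–1000 cells/well, treated 16 h at 37 °C with compound (23 nl of library stock), in duplicate. After paraformaldehyde fixation and Hoechst stain, imaged at 20x; PNC prevalence scored by image analysis.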
ALOX15B inhib = inhibitors of human 15-lipoxygenase 2 (ALOX15B); O15296; purified 15hLO-2, xylenol orange hydroperoxide absorbance; Potency, µM (titrated, usually from 57.1 µM), actives largely listed as inhibitors; 110,000 compounds, 0.56% hits; further: nearly all actives have a fitted effect of over 60% in size
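Enzyme 50 nM, AA 45 uM, 25 mM Hepes pH 7.5 + 0.01% Triton X-100; cpd preinc 15 min RT, rxn 90 min RT; stop/detect with 200 uM XO + 300 uM Fe(II) in 50 mM H2SO4, 30 min; A573/A405.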
HPGD block = HPGD (human) dehydrogenase inhibition. P15428. purified HPGD, NADH fluorescence kinetic, PGE2 substrate. Potency, µM, hits mostly inhibitors. 150,000 compounds, 4.3% hits; active means well fitted inhibition curve with a large enough effect, not every such curve was filed as active; inconclusive means small, poorly fitted or top-dose-only effect, or another doubt; inactive means no such curve, though single readings can be large or run the other way
Target sequence (P15428 whole entry, looked up): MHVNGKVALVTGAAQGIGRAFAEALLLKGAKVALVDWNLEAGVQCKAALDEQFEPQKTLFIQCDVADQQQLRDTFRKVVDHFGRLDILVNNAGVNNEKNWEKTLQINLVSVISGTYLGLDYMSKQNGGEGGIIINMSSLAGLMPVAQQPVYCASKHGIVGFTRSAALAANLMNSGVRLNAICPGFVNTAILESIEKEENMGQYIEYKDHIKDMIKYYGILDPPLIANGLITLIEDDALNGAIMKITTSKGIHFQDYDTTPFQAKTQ
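NADH formation kinetics: reaction with 30 uM PGE2 and 1 mM NAD+ (final), 20 nM enzyme, Tris-HCl pH 8 with Tween 20, after 15 min compound preincubation at room temperature. Fluorescence change, last versus first of five reads.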
IMPase Li inh = IMPase inhibition in cells with lithium potentiation | CHO-M1 cells, IP1 TR-FRET (IP-One), carbachol + lithium | Potency, µM (doses to about 59.4 µM), hits mostly inhibitors | 210,000 compounds, 0.35% hits | AID 1457;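 further: IP1 builds up when IMPase is blocked and the TR-FRET signal falls; nearly all actives have a fitted effect of over 50% in size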
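CHO cells stably expressing M1 receptor (2000/well) were cultured 16–30 h, then exposed to compounds with a small lithium addition for 30 min at 37C. IP1 was measured by TR-FRET competition; AC50 from Hill fits.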
ALOX12 inhib = inhibitors of human 12-lipoxygenase (ALOX12); purified 12-hLO, xylenol orange hydroperoxide absorbance; P18054; 150,000 compounds, 0.12% hits; Potency, µM (series often up to 57.1 µM), most hits filed as inhibitors; AID 1452; further: nearly all actives have a fitted effect of over 55% in size
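Hydroperoxide output read as Fe(III)-xylenol orange absorbance, 573-to-405 nm ratio, after 30 min reaction with 40 uM arachidonic acid. Enzyme: 150 nM purified human 12hLO, 15 min compound preincubation; 25 mM Hepes pH 7.0, room temperature.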
IMPase inh = membrane-permeable compound that blocks inositol monophosphatase | P97697 | CHO-M1 cells, IP1 accumulation, HTRF TR-FRET ratio | inhibition (IP1 accumulation), % at 46.1 µM | 120,000 tested, under 10 active | AID 901; active means well fitted curve in the direction sought with a large enough effect in the signal ratio, not every such curve was filed as active; inconclusive means small, poorly fitted or top-dose-only effect, or a change in a side signal; inactive means no such curve, though single readings can be large or run the other way; the % refers to the signal ratio;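 further: cells stimulated with carbachol in lithium chloride buffer; higher means more IMPase inhibition seen as more IP1 and lower FRET ratio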
Target sequence (P97697 whole entry, looked up): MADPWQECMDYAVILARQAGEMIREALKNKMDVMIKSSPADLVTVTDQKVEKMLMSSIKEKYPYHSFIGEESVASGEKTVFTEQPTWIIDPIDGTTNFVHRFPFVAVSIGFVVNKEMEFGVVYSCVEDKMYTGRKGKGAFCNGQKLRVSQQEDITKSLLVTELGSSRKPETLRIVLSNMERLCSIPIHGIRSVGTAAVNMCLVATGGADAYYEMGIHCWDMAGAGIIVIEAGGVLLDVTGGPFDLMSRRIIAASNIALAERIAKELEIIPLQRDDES
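Cellular IMPase inhibition is scored as a rise in cytosolic IP1, detected by competitive TR-FRET between d2-labelled IP1 and a europium anti-IP1 antibody. M1-expressing CHO cells were stimulated with carbachol for 30 min at 37C, with lithium (50 mM LiCl) present in the buffer.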
Numbers stand for hits; 0 = inactive; ? = inconclusive; - = not tested or not shown; [ ] = dose if it differs, or a comment. Unless noted, the call rests on the fitted dose curve; in most records, active means well fitted curve in the direction sought with a large enough effect; inconclusive means small, poorly fitted or top-dose-only effect, or another doubt; inactive means no such curve, though single readings can be large; an effect the other way counts as inactive or inconclusive.

SMILES	PNC assembly inh	ALOX15B inhib	HPGD block	IMPase Li inh	ALOX12 inhib	IMPase inh
Oc1cccc(C(=S)N2CCN(Cc3ccccc3)CC2)c1	0	0	14µM	0	0	0
CCOc1cc(C2C(C#N)=C(N)SC(N)=C2C#N)ccc1OCCN1CCOCC1	?	0	22µM	?	0	0
Fc1ccc(-c2nn3c(C4COc5ccccc5O4)nnc3s2)cc1 (configuration not stated)	0	0	28µM	0	0	0
O=C(NC1CCCC1)c1ccc(Br)o1	-85.0	0	15.8µM	0	0	0
CSc1nc2ccc(S(=O)(=O)N3CCCCC3)cc2s1	0	0	0	0	0	0
CCOC(=O)CSC1=NC(=O)/C(=C/c2ccc(OC)cc2)S1	-91.4	-	12.6µM	0	0	-
O=C(CN1C(=O)C2CCCCC2C1=O)OCn1nnc2ccccc2c1=O (configuration not stated)	-	-	-	0	-	-
COc1ccc(S(=O)(=O)n2[nH]c(=O)c(CCO)c2C)c([N+](=O)[O-])c1	-	-	-	0	-	-
Nc1c(S(=O)(=O)O)cc(Nc2ccc(Nc3nc(Cl)nc(Nc4ccc(S(=O)(=O)O)cc4)n3)c(S(=O)(=O)O)c2)c2c1C(=O)c1ccccc1C2=O	-	0	16µM	0	0	?
Cc1ccc(C(=O)c2coc3cc([N+](=O)[O-])c(O)c([N+](=O)[O-])c23)cc1	0	-	14µM	0	0	0
O=C(Cc1cccs1)N1CCCC(c2nc3c(nnn3Cc3ccc(F)cc3)c(=O)[nH]2)C1 (configuration not stated)	0	0	28µM	0	0	0
CCCCNC(=O)NS(=O)(=O)c1ccc(N)cc1	-	0[0.0915 µM]	0	0	0[0.00818 µM]	-
O=C(CSc1n[nH]c(-c2ccccc2)n1)Nc1ccc(Br)cn1	0	-	12.6µM	0	0	0
O=S(NCc1ccco1)C12CC3CC(CC(C3)C1)C2 (configuration not stated)	-100	-	?	0	0	0
Cc1ccc(Cl)cc1N1CCN(Cc2nc3ccsc3c(=O)[nH]2)CC1	0	0	0	0	0	0
CCN(C(=O)c1cc2cccc(OC)c2oc1=O)c1ccccc1	0	0	22.4µM	0	0	0
CC(C)c1c(O)nc(SCCN(C)C)[nH]c1=O	-87	0	0	0	0	0
Cc1cccc(NC(=O)CCc2ccc(C)o2)c1	-80.2	0	0	0	0	0
O=C(CSc1nc2ccccc2n1S(=O)(=O)c1cccc([N+](=O)[O-])c1)NCCc1ccccc1	-113	-	?	0	0	-
CCn1c(N)c(C(=O)NCC2CCCO2)sc1=S (configuration not stated)	0	?	6.3µM	0	0	0
CCN(CC)S(=O)(=O)c1ccc(N2CCN(S(=O)(=O)c3ccc4c(c3)OCCO4)CC2)nc1	-91.0	0	0	0	0	0
O=C(NC(=S)Nc1ccc(NC(=O)c2ccco2)cc1)c1ccccc1	-88.0	-	0	0	0	-
Fc1ccc(-c2n[nH]c(=S)n2/N=C/c2c[nH]c3ccccc23)cc1	0	-	2.82µM	0	0	0
CC(C)(C)C(=O)N1CCN(c2ccc(Cl)cc2[N+](=O)[O-])CC1	0	-	0	0	0	-
O=C(CCS(=O)(=O)Cc1ccccc1F)NCc1ccccc1Cl	-	-	-	0	-	-
SMILES	PNC assembly inh	ALOX15B inhib	HPGD block	IMPase Li inh	ALOX12 inhib	IMPase inh
CCC(=O)c1ccc(O)cc1	0	-	0	0	0	-
CC(C)Oc1ccc(Cc2cnc(=S)[nH]c2N)cc1	-	-	-	0	-	-
Cc1nonc1OCCNc1ccc([N+](=O)[O-])cc1[N+](=O)[O-]	0	-	0	0	0	-
c1csc(C2=Nn3c(nnc3-c3ccncc3)SC2)c1	?	0	28.2µM	0	0	0
N#Cc1c(/N=C\c2ccc(O)c([N+](=O)[O-])c2)sc2c1CCCC2	-	-	-	0	-	-
Cc1ccc(-c2nc(NC(=O)CSc3nnc(C)s3)ns2)cc1	0	0	?	14µM	0	0
O=C(NCc1ccco1)c1ccc2c(=O)n(-c3ccccc3)c(=S)[nH]c2c1	0	0	0	12.6µM	0	0
CC(C)(C)c1ccc(Cn2nnc3c(=O)[nH]c(C4CCCN(C(=O)Cc5cccs5)C4)nc32)cc1 (configuration not stated)	0	?	0	0	0	0
Cc1ccc(Cn2c(Sc3ncccn3)nc3c2c(=O)[nH]c(=O)n3C)cc1	0	0	0	0	0	0
